For some of these results: Potency and affinity values are given separately.
How the values were obtained:
Set-up in all cases: scale not given: direction of the effect not stated beside the values
[1] = molecular target: Protein translocase subunit SecA (Escherichia coli (strain K12)) (UniProt P10408); assay: Assay to Identify E. coli SecA ATPase Inhibitors; assay type: functional; settings: 30 µM
[2] = molecular target: T1, Ubiquitin-activating enzyme e1, putative (Leishmania donovani (strain BPK282A1)) (UniProt E9BSI1); assay: Leishmania donovani Ubiquitin Activating Enzyme (LdE1); assay type: functional; settings: 30 µM
T1 sequence (whole entry): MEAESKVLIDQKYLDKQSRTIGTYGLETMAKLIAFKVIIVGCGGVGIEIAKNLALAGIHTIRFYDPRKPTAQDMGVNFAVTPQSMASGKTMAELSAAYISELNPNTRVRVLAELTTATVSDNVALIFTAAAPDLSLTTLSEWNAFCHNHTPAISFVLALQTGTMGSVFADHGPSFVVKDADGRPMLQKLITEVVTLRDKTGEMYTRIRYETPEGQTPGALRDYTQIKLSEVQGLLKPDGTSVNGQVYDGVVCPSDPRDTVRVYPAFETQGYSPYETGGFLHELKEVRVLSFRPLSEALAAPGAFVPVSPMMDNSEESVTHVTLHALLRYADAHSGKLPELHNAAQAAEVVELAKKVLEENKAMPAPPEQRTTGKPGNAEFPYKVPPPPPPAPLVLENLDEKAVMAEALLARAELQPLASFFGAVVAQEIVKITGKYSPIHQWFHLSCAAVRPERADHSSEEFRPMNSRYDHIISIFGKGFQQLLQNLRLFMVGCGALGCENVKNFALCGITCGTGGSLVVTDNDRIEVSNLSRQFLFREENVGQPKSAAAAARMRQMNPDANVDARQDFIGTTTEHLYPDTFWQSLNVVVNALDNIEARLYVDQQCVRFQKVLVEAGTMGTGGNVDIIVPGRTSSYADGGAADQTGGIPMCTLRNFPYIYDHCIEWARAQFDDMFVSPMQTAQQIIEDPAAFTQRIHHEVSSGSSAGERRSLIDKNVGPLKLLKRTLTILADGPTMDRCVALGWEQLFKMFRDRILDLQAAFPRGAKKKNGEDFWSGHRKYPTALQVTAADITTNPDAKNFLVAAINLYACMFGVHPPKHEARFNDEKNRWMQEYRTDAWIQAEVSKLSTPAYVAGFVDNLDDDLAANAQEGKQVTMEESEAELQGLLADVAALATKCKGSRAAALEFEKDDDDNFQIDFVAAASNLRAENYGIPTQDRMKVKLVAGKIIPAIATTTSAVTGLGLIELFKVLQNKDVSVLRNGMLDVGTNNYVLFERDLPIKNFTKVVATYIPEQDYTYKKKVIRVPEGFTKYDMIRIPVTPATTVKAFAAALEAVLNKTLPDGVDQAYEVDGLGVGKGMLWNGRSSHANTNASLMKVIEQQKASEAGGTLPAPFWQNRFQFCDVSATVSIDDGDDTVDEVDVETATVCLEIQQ

[3] = molecular target: AMP-activated protein kinase, AMPK (Homo sapiens) (UniProt P54646+O43741+P54619+Q9UGJ0+Q9Y478+Q13131+Q9UGI9); assay: AMP-dependent Kinase enzyme assay. An in vitro enzyme assay that detects ADP turnover that is directly proportional to AMPK activity. This uses naive AMPK that is activated during the assay with MK-8722; assay type: functional; settings: 30 µM
[4] = molecular target: Sialic acid-binding Ig-like lectin 9 (Homo sapiens) (UniProt Q9Y336); assay: Hs-Siglec9 ALPHAscreen SOP 20170721; settings: 10 µM
Chain of Sialic acid-binding Ig-like lectin 9 (Homo sapiens) (Q9Y336 whole entry): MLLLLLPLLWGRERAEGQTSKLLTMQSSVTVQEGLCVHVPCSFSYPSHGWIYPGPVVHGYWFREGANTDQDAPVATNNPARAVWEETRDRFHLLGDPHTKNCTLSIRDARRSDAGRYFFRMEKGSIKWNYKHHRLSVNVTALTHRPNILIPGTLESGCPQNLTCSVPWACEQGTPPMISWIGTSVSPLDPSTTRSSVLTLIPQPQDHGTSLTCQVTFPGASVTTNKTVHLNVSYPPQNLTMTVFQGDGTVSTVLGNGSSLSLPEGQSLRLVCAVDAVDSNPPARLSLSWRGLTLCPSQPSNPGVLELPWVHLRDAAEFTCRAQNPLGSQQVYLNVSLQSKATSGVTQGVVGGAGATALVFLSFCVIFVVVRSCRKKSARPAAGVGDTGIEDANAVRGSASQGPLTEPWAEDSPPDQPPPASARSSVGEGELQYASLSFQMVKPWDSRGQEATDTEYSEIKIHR

Trypanosoma cruzi = assay: Trypanosoma cruzi phosphomannomutase and mannose-1-phosphate guanylyltransferase assay; assay type: functional; settings: 10 µM
[5] = molecular target: T2, Arginase-2, mitochondrial (Homo sapiens) (UniProt P78540); assay: in vitro enzyme assay to detect the production of urea directly proportional to the activity of Arginase II; assay type: functional; settings: 33.3 µM; also: in the data most compounds retested in dose-response had high values
T2 sequence (whole entry): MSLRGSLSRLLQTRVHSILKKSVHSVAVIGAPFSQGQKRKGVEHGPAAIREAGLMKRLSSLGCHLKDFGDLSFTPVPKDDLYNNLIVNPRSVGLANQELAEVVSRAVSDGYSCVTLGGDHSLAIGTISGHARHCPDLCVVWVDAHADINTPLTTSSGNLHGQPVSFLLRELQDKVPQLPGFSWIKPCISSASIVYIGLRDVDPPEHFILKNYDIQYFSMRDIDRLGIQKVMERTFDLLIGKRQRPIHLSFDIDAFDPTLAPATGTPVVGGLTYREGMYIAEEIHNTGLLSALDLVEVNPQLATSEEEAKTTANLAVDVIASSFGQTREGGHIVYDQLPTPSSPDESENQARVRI

[6] = molecular target: T3, Proteasome subunit beta (Trypanosoma cruzi) (UniProt O96673); assay: Trypanosoma cruzi proteasome chymotrypsin-like activity (TcProtChymo) assay.; also: in the data most compounds retested in dose-response had high values; assay type: functional; settings: 9.37 µM
T3 sequence (whole entry): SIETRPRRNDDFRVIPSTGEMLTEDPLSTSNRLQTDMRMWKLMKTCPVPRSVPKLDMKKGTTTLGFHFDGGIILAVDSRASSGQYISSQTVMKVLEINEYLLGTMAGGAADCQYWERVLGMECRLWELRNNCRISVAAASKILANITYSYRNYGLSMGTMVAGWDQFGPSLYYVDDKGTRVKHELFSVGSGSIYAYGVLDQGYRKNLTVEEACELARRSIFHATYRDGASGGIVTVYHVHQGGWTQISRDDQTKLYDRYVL

Homo sapiens = species on record: Homo sapiens; assay: To identify inhibition of the IFN signalling (Jak-Stat) pathway via expression of an eGFP reporter gene under the control of an IFN-stimulated response element (ISRE) containing MxA promoter.; assay type: functional; settings: 30 µM
[7] = molecular target: T4, Tyrosyl-tRNA synthetase, putative (Trypanosoma cruzi (strain CL Brener)) (UniProt Q4DSP6); assay: Trypanosoma cruzi tyrosyl tRNA synthetase (TcYRS) _High Tyrosine SOP; assay type: functional; settings: 30 µM; also: in the data most compounds retested in dose-response had high values
T4 sequence (whole entry): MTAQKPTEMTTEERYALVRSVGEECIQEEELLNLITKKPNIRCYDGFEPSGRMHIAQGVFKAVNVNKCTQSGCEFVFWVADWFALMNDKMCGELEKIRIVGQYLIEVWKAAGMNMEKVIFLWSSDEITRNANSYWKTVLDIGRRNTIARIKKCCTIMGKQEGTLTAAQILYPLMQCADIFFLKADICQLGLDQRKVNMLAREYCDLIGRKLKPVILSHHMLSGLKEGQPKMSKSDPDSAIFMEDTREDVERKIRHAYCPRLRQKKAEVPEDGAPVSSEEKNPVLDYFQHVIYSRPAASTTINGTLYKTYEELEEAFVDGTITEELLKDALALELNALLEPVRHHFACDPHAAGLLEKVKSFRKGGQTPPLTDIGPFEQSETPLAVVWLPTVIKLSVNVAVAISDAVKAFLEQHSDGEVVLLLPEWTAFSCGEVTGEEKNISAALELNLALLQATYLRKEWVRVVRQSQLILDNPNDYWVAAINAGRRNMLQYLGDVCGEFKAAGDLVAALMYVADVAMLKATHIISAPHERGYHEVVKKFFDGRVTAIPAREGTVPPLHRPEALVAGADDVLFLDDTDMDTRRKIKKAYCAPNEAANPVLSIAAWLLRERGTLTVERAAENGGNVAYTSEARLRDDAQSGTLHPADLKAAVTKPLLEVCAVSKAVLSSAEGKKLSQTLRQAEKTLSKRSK

[8] = molecular target: T4, Tyrosyl-tRNA synthetase, putative (Trypanosoma cruzi (strain CL Brener)); assay: Trypanosoma cruzi tyrosyl tRNA synthetase (TcYRS) SOP; assay type: functional; settings: 30 µM
[9] = molecular target: Chromo domain-containing protein 1 (Saccharomyces cerevisiae (strain ATCC 204508 / S288c) (Baker's yeast)) (UniProt P32657); assay: ScCHD-1 Enzyme Inhibition Assay; assay type: functional; settings: 30 µM; also: in the data most compounds retested in dose-response had high values
Chain of Chromo domain-containing protein 1 (Saccharomyces cerevisiae (strain ATCC 204508 / S288c) (Baker's yeast)) (P32657 whole entry, the tested form may be a part): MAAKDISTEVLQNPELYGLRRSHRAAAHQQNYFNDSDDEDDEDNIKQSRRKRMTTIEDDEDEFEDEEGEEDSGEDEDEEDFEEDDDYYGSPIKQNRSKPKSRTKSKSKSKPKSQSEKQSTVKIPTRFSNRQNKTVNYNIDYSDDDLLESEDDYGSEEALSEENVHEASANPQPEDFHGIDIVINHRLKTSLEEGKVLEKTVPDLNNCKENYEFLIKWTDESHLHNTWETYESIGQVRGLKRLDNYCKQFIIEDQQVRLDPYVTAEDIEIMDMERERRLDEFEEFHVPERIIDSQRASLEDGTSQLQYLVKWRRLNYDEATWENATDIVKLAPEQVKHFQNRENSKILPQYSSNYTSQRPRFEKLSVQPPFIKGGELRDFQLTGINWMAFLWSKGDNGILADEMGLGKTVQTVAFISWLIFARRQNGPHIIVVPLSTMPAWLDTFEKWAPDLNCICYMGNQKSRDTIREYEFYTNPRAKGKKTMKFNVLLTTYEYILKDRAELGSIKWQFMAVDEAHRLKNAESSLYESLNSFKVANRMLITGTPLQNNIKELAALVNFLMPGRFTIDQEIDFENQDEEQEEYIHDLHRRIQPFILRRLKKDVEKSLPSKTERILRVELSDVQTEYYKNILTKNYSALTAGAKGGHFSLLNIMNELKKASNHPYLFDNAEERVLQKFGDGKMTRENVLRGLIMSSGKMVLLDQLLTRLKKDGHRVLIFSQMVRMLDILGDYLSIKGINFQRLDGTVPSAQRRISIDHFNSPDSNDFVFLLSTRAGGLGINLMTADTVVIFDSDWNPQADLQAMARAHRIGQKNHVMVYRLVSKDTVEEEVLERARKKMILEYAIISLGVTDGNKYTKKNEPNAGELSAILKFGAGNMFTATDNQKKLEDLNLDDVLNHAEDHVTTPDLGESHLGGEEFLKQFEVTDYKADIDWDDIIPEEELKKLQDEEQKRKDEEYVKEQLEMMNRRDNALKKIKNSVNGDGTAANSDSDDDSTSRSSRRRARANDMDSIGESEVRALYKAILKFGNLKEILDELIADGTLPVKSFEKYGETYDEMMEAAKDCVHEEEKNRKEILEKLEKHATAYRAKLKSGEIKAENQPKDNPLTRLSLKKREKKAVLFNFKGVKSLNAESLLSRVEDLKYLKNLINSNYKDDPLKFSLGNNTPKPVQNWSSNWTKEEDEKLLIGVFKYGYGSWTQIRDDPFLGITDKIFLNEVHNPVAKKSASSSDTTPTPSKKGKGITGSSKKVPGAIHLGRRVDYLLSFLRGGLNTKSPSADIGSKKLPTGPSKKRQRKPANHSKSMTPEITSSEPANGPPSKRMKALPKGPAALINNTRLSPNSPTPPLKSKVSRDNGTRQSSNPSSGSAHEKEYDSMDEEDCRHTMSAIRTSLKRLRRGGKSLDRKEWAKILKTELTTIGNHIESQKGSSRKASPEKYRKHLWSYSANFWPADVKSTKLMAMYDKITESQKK

Chain of Protein translocase subunit SecA (Escherichia coli (strain K12)) (P10408 whole entry): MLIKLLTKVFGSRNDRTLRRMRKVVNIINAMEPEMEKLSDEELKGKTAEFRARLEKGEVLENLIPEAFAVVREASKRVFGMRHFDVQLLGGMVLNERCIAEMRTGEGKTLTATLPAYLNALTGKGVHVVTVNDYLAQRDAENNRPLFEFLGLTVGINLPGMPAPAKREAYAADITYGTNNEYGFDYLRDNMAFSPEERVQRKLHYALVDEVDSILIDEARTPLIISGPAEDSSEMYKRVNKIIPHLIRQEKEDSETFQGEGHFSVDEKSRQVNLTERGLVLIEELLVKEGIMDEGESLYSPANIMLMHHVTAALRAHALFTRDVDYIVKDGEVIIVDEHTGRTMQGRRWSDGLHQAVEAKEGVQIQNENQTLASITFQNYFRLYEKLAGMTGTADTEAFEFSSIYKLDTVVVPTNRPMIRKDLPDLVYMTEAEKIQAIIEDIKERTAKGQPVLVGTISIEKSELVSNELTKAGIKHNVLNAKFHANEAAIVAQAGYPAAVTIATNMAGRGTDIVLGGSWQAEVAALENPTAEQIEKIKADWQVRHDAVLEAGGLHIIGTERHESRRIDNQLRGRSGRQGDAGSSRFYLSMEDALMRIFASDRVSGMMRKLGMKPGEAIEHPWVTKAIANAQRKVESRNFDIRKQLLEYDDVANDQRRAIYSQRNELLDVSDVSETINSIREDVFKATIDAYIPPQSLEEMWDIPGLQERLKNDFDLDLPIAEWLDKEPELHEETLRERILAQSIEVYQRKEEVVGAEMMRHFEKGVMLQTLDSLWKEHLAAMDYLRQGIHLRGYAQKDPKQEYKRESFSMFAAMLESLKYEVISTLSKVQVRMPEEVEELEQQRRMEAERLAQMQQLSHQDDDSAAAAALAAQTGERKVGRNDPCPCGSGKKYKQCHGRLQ

Structure (SMILES)	Percent Effect [1]	Percent Effect [2]	Percent Effect [3]	Percent Effect [4]	Percent Effect (Trypanosoma cruzi)	Percent Effect [5]	Percent Effect [6]	Percent Effect (Homo sapiens)	Percent Effect [7]	Percent Effect [8]	Percent Effect [9]
Cc1nc(C)n(CC2CCCN2CC(=O)Nc2cc(C(C)C)no2)n1 (stereo unspecified)	-3.86%	18.4%	-3.35%	10.4%	1.03%	-0.36%	8.21%	22.5%	4.43%	16.1%	-3.86%
CC(C)c1nnc2n1CCN(CC(=O)Nc1nncs1)C2	-0.203%	13%	1.97%	-3.59%	5.19%	5.68%	8%	-15.7%	2.86%	14.1%	-14.6%
CCNC(=O)N(C)C(c1cccc(F)c1)c1ccccn1 (stereo unspecified)	-4.06%	2.6%	8.62%	13%	5.43%	-2.49%	9.46%	21.3%	7.77%	21.9%	-6.09%
CN(C)c1ccc(CNc2cncc(-n3cccn3)n2)cc1	-3.75%	5.2%	0.00463%	7.28%	3.75%	-6.05%	6.25%	9.83%	2.91%	12.2%	72%
C=Cc1ccc(C(=O)N2CCCC(Nc3ccc(OC)cc3)C2)cc1 (stereo unspecified)	-0.54%	8.11%	29%	18.1%	5.41%	-1.43%	3.28%	12.3%	10.1%	19.5%	-8.46%
O=C(Cc1cccc(F)c1)NCCNCc1ccco1	-9.13%	2.6%	7.05%	-0.647%	-3.37%	-2.13%	7.09%	34.8%	3.88%	2.44%	-7.92%
CC(C)Nc1nc2c(cc1C(=O)N(C)C)CCNCC2	-4.01%	16%	4.22%	9.77%	-0.772%	-24.6%	5.47%	-7.58%	0%	-7.5%	-4.61%
COCCOc1ccc(NC(=O)C2CCCN(C(N)=O)C2)cn1 (stereo unspecified)	-4.58%	7.59%	0.0742%	4.56%	-6.33%	1.52%	5.82%	22.6%	-0.493%	-1.27%	-5.42%
CN(C)CCNC(=O)c1ccc(OC2CCN(S(C)(=O)=O)CC2)c(Cl)c1	-6.99%	18.9%	-3.92%	19.3%	8.5%	3.23%	13.8%	-5.52%	7.53%	21%	-4.57%
CCOCCC(=O)N1CCCN(Cc2csc(CC)n2)CC1	-0.651%	3.8%	1.45%	3.57%	-1.74%	2.37%	25.7%	7.51%	6.25%	10.1%	-30.1%
CCCN1C(=O)CC(N2CCN(c3ccc(F)cc3)CC2)C1=O (stereo unspecified)	-0.321%	13.2%	5.3%	-9.41%	-3.99%	-7.1%	11.6%	11.5%	0%	7.79%	-5.52%

— ChEMBL document CHEMBL3988442, “University of Dundee, Small-Polar-MMV Screening Library” (2021)
